Records with an inconclusive call do not appear. Some structures have more than one record in an assay (separate samples or runs), and their calls can disagree. Calls of active or inactive are those of the source. The calls were made as follows: active = hit-call score of the fitted dose curve at least 0.9, where 1 is the maximum; inconclusive = response in the unintended direction; inactive = score below 0.9.
Key:
[1] = target: Estrogen receptor (Homo sapiens) (UniProt P03372); assay: NVS_NR_hER: NovaScreen (NVS) Nuclear Receptor Binding Assay for human Estrogen Receptor (ER) (AID 2283348)
Chain of Estrogen receptor (Homo sapiens) (P03372 whole entry, looked up, the tested form may be a part): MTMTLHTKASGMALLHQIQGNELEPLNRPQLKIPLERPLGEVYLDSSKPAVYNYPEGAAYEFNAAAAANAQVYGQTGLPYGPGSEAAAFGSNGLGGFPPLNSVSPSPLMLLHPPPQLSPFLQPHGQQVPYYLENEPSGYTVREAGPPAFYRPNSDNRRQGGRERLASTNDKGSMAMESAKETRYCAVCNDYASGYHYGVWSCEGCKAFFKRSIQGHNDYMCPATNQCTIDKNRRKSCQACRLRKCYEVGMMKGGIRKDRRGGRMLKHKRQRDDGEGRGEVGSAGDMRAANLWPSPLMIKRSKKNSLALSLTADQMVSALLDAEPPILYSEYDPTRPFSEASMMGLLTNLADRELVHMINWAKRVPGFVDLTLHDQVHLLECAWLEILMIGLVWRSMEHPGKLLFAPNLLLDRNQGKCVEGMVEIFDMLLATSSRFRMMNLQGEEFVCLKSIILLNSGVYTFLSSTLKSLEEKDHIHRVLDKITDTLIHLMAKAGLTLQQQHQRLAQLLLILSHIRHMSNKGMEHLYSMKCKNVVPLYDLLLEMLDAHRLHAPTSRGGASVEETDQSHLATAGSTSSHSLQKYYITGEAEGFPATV
Outline: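 Scintillation signal from bound radioligand was measured 18 hours after chemical addition to cell-free MCF7 protein extracts, with DMSO as baseline. Activity was scored as signal loss; compounds ran first at 25 uM in duplicate.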

[2] = target: Estrogen receptor (Homo sapiens) (UniProt P03372); assay: OT_ER_ERaERa_1440: Odyssey Thera (OT) 24-hour HEK293T Protein-Complementation Assay for Estrogen Receptor-alpha/-alpha Homodimer (AID 2283349);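 also: hits raise fluorescence above DMSO for agonists and antagonists alike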
Outline: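 Protein-fragment complementation between two human ERα ligand-binding domains (aa 310-547) in stably transfected HEK293T cells was monitored after 24 h treatment, using fluorescence intensity relative to vehicle controls.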

[3] = target: T1, Estrogen receptor (Homo sapiens) + Estrogen receptor beta (Homo sapiens) (UniProt P03372+Q92731); assay: OT_ER_ERaERb_0480: Odyssey Thera (OT) 8-hour HEK293T Protein-Complementation Assay for Estrogen Receptor-alpha/-beta Heterodimer (AID 2283352)
T1 sequence (P03372 whole entry, looked up, the tested form may be a part): as above
T1 sequence (Q92731 whole entry, looked up, the tested form may be a part): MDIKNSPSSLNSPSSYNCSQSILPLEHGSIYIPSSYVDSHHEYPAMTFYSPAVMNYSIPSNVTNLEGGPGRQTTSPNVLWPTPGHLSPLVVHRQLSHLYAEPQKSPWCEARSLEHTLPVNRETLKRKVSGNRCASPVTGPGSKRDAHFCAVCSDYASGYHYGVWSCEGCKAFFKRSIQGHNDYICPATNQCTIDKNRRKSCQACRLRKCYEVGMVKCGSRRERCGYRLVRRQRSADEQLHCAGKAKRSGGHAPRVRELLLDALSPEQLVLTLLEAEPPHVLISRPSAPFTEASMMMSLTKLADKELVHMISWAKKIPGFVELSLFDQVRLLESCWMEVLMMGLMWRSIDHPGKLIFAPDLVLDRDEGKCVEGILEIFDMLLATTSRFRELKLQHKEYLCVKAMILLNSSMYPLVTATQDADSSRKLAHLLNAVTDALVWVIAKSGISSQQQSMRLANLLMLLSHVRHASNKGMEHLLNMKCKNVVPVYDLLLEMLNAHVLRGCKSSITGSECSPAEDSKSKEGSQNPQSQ
Outline: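 HEK293T cells expressing ER-alpha/ER-beta LBD fusions to complementary reporter fragments were dosed with compound for 8 hours. Heterodimer formation was read as increased nuclear (agonist) or nuclear plus cytoplasmic (antagonist) mean fluorescence intensity versus DMSO vehicle.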

[4] = target: T1, Estrogen receptor (Homo sapiens) + Estrogen receptor beta (Homo sapiens); assay: OT_ER_ERaERb_1440: Odyssey Thera (OT) 24-hour HEK293T Protein-Complementation Assay for Estrogen Receptor-alpha/-beta Homodimer (AID 2283356);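 also: heteromer of ER alpha and ER beta binding domains; hits raise reporter fluorescence and both agonists and antagonists give an increase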
Outline: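 HEK293T cells stably expressing a PCA pair of ERα LBD (aa 310-547) and ERβ LBD (aa 263-489) were dosed for 24 h. Fluorescence intensity increase versus DMSO vehicle was fitted as gain-of-signal.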

[5] = target: Estrogen receptor beta (Homo sapiens) (UniProt Q92731); assay: OT_ER_ERbERb_0480: Odyssey Thera (OT) 8-hour HEK293T Protein-Complementation Assay for Estrogen Receptor-beta/-beta Homodimer (AID 2283357);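 also: active means signal gain over DMSO baseline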
Chain of Estrogen receptor beta (Homo sapiens) (Q92731 whole entry, looked up, the tested form may be a part): as above
Outline: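 Cells (HEK293T, stable ER-beta LBD PCA pair) are treated 8 hours, fixed and Draq5-stained; signal is fluorescence intensity increase relative to vehicle, fitted in the gain direction.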

[6] = target: Estrogen receptor (Homo sapiens) (UniProt P03372); assay: OT_ER_ERaERa_0480: Odyssey Thera (OT) 8-hour HEK293T Protein-Complementation Assay for Estrogen Receptor-alpha/-alpha Homodimer (AID 2283351);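 also: rise in fluorescence from reassembled reporter fragments on ERα LBD homodimer in nucleus or whole cell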
Outline: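 HEK293T, stable ERα LBD (aa 310-547) PCA homodimer; 8 h compound exposure; fluorescence intensity, laser scanning cytometer; positive fitting direction, DMSO baseline.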

[7] = target: Retinoic acid receptor alpha (Homo sapiens) (UniProt P10276); assay: NVS_NR_hRARa_Agonist: NovaScreen (NVS) Nuclear Receptor Binding Assay for human Retinoic Acid Alpha Receptor Agonism (RAR) (AID 2283361)
Chain of Retinoic acid receptor alpha (Homo sapiens) (P10276 whole entry, looked up): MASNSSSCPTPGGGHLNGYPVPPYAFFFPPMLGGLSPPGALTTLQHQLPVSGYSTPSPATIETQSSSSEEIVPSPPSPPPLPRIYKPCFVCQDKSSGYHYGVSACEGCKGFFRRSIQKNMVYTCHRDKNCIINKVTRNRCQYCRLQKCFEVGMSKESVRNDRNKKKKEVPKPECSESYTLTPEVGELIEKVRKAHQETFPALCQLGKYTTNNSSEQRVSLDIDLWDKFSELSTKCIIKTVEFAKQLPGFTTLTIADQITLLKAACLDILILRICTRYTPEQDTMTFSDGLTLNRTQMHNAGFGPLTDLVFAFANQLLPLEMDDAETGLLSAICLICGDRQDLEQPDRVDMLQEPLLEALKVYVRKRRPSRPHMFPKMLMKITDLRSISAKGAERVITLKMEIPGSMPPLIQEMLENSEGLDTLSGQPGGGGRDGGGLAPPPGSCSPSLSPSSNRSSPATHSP
Outline: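 Readout is time-resolved fluorescence resonance energy transfer after a 2 h exposure of cell-free extracted receptor protein. Initial testing used 25 uM in duplicate, with concentration-response follow-up for active chemicals.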

[8] = target: Androgen Receptor/SRC-1 Co-activator, AR (gene 367) (UniProt P10275); assay: OT_AR_ARSRC1_0960: Odyssey Thera (OT) 16-hour HEK293T Protein-Complementation Assay for Androgen Receptor/SRC-1 Co-activator (AID 2283353);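 also: actives raise the signal above DMSO so potency reflects increased AR and SRC-1 complex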
Chain of Androgen Receptor/SRC-1 Co-activator, AR (gene 367) (P10275 whole entry, looked up, the tested form may be a part): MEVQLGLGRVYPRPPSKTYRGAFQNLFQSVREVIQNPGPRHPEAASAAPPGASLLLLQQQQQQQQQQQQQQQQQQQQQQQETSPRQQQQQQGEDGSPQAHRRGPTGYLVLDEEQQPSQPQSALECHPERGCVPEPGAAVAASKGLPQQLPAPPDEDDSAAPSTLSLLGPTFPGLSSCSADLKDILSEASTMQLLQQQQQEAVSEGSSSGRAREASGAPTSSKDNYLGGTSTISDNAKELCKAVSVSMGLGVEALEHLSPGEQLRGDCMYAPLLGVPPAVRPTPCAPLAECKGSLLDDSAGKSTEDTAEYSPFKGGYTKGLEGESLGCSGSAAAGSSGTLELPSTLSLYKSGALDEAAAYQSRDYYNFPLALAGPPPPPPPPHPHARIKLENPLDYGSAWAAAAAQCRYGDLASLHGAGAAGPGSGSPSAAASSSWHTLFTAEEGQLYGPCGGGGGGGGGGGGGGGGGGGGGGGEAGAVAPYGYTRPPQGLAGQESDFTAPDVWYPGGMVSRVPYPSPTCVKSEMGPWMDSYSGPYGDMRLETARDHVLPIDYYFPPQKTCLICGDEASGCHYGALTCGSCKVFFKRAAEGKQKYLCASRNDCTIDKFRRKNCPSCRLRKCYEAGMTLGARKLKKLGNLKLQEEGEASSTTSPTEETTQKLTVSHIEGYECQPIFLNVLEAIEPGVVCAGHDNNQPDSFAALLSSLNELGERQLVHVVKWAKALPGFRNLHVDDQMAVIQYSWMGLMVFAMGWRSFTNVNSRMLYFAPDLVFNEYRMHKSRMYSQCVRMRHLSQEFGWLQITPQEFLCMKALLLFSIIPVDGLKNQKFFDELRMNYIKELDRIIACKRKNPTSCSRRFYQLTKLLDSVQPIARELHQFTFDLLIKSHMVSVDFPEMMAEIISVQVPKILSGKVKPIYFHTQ
Outline: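 Split-Venus PCA, AR/SRC-1 fusions, stable HEK293T; 16 h compound exposure; imaged at 488 and 635 nm; N/C ratio (488 nm channel), min 400 cells/image; positive-direction fit, DMSO baseline.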

[9] = target: Androgen Receptor/SRC-1 Co-activator, AR (gene 367) (UniProt P10275); assay: OT_AR_ARSRC1_0480: Odyssey Thera (OT) 8-hour HEK293T Protein-Complementation Assay for Androgen Receptor/SRC-1 Co-activator (AID 2283354);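 also: hits raise the complementation signal above DMSO so AC50 marks enhancers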
Outline: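 Measures AR/SRC-1 binding by Venus YFP fragment complementation in HEK293T stable lines at 8 h post-dose. Imaging quantifies the 488nm nucleus/cytoplasm ratio in ≥400 cells; DMSO defines baseline.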

[10] = target: Retinoic acid receptor alpha (Homo sapiens) (UniProt P10276); assay: NVS_NR_hRAR_Antagonist: NovaScreen (NVS) Nuclear Receptor Binding Assay for human Retinoic Acid Alpha Receptor Antagonism (RAR) (AID 2283358)
Outline: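 TR-FRET, cell-free, antagonist format; 2 h incubation after dosing; DMSO = baseline; signal loss fitted; 25 uM duplicate primary, then conc. series.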

[11] = target: human Peroxisome Proliferator-activated Receptor alpha (PPARa), PPARA (gene 5465) (UniProt Q07869); assay: NVS_NR_hPPARa: NovaScreen (NVS) Nuclear Receptor Binding Assay for human Peroxisome Proliferator-activated Receptor alpha (PPARa) (AID 2283359);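 also: activity means loss of TR-FRET signal versus DMSO baseline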
Chain of human Peroxisome Proliferator-activated Receptor alpha (PPARa), PPARA (gene 5465) (Q07869 whole entry, looked up): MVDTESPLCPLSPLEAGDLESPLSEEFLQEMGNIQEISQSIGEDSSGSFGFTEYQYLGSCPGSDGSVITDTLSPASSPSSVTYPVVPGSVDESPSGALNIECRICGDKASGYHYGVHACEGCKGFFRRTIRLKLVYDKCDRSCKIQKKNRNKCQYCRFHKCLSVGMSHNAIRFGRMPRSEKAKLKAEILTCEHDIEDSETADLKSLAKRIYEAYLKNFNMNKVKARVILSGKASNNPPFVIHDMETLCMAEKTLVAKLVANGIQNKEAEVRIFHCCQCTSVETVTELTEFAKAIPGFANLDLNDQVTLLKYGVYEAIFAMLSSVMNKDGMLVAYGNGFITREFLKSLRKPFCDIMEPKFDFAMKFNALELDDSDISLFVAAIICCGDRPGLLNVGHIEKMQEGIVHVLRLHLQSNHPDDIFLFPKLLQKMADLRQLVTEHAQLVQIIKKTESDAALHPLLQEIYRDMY
Outline: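 Chemicals were first screened in duplicate at 25 uM, and active ones were retested across concentration series. Binding was monitored by TR-FRET one hour after dosing, with decreased signal against DMSO counted as activity.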

[12] = target: Nuclear receptor subfamily 1 group I member 2 (Homo sapiens) (UniProt O75469); assay: NVS_NR_hPXR: NovaScreen (NVS) Nuclear Receptor Binding Assay for human Pregnane X Receptor (PXR) (AID 2283365);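 also: a drop in FRET signal versus DMSO baseline means the compound binds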
Chain of Nuclear receptor subfamily 1 group I member 2 (Homo sapiens) (O75469 whole entry, looked up): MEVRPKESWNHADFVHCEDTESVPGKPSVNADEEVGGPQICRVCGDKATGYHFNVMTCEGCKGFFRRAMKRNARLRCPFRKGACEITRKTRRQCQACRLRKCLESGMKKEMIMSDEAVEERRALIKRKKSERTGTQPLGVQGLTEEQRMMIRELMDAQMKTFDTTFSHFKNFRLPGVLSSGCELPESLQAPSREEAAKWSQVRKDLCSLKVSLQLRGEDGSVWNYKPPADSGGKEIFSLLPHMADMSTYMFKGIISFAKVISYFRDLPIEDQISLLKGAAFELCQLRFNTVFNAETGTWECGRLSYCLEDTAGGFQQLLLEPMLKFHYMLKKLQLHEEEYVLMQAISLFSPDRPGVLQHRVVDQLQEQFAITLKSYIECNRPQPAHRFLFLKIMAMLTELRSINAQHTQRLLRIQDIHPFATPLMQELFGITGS
Outline: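 Cell-free binding assay with extracted human PXR protein, read by TR-FRET 2 h after dosing; loss of signal relative to DMSO baseline indicates binding. Primary screen at 25 uM in duplicate, actives retested in concentration series.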

[13] = target: Bile acid receptor (Homo sapiens) (UniProt Q96RI1); assay: NVS_NR_hFXR_Agonist: NovaScreen (NVS) Nuclear Receptor Binding Assay for human Farnesoid X Receptor Agonism (FXR) (AID 2283347)
Chain of Bile acid receptor (Homo sapiens) (Q96RI1 whole entry, looked up): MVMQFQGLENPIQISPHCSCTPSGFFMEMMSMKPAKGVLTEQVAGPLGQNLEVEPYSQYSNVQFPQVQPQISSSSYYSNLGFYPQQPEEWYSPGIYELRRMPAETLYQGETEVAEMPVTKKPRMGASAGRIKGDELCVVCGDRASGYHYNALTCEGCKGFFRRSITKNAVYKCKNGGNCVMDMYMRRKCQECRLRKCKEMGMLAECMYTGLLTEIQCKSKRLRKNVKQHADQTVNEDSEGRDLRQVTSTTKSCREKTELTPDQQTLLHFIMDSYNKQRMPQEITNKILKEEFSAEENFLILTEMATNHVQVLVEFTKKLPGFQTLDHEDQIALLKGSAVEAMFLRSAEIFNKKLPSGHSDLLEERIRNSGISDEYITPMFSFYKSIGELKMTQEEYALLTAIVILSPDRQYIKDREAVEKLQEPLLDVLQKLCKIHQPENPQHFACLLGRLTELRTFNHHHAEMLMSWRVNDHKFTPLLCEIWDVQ
Outline: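 Cell-free TR-FRET binding assay with extracted human FXR protein, agonist format, read 1 h after dosing. Primary screen at 25 uM single concentration in duplicate, actives retested in concentration series; gain of signal versus DMSO.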

[14] = target: Glucocorticoid receptor (Homo sapiens) (UniProt P04150); assay: NVS_NR_hGR: NovaScreen (NVS) Nuclear Receptor Binding Assay for human Glucocorticoid Receptor (GR) (AID 2283363)
Chain of Glucocorticoid receptor (Homo sapiens) (P04150 whole entry, looked up): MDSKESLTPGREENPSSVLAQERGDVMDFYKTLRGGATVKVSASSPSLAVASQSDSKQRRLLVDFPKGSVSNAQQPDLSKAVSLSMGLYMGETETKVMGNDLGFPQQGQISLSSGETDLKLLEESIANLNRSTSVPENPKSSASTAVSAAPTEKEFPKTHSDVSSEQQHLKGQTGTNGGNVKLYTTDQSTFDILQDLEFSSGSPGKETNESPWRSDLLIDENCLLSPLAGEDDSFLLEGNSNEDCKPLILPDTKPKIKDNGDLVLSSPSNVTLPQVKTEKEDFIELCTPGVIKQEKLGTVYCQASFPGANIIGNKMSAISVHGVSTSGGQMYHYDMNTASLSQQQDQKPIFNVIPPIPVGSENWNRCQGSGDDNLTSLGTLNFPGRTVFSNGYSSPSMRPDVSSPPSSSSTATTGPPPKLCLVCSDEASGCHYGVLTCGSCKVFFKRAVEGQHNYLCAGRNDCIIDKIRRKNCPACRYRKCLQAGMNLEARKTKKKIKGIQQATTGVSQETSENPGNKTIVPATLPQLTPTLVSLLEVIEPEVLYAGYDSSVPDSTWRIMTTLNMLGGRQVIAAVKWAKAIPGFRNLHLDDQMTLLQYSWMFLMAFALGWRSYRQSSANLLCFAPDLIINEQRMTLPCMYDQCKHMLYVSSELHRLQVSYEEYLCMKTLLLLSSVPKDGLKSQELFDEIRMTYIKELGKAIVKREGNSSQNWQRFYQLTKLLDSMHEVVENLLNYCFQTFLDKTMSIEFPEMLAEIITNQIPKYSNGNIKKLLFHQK
Outline: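 Competitive displacement of a labelled ligand was measured on cell-free receptor preparations after 16 h exposure. Initial testing used 25 uM in duplicate with plate controls; confirmed actives went into concentration series.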

[15] = target: human Thyroid Receptor Alpha (TRa), THRA (gene 7067) (UniProt P10827); assay: NVS_NR_hTRa_Antagonist: NovaScreen (NVS) Nuclear Receptor Binding Assay for human Thyroid Receptor Alpha Antagonism (TRa) (AID 2283362);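 also: activity is loss of signal relative to DMSO baseline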
Outline: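 Cell-free binding assay on extracted receptor protein, read 1 h after chemical dosing by AlphaLISA chemiluminescence; loss of signal relative to DMSO baseline marks antagonism. Primary screen ran in duplicate at 25 uM, with concentration series for actives.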

Measured: AC50

c1ccc(OP(Oc2ccccc2)Oc2ccccc2)cc1
inactive: [1] | [2] | [3] | [4] | [5]

CCCCOCC1CO1 (configuration not stated)
inactive: [2] | [6]

O=[N+]([O-])c1ccc(Cl)c(Cl)c1
inactive: [2]

CCCCc1ccc(O)cc1
active: [2] 41.4 µM | [3] 19.7 µM | [4] 31.4 µM | [5] 10.5 µM
inactive: [1] | [7]

CC1(C)CN=C(NN=C(/C=C/c2ccc(C(F)(F)F)cc2)/C=C/c2ccc(C(F)(F)F)cc2)NC1
inactive: [2] | [3] | [4] | [5] | [11]
active: [1] 8.61 µM | [8] 12.7 µM | [9] 44 µM | [10] 25 µM | [12] 7.48 µM

CC(C)(C)OOC(C)(C)C
inactive: [13] | [2] | [3] | [4] | [5]

O=P(OCC(Br)CBr)(OCC(Br)CBr)OCC(Br)CBr (configuration not stated)
inactive: [1] | [2] | [6] | [9] | [4] | [5] | [11]
active: [8] 26.7 µM | [12] 0.423 µM

ClC1=C(Cl)C2(Cl)C3C(Cl)C(Cl)CC3C1(Cl)C2(Cl)Cl (configuration not stated)
active: [8] 38.1 µM | [9] 48.4 µM
inactive: [13] | [1] | [2] | [4] | [5] | [11] | [14]

CCOC(=O)c1ccccc1C(=O)OCC
inactive: [2]

ClC(Cl)(Cl)c1ccccc1
inactive: [1] | [2] | [3] | [4] | [5]

COCCOCCO
inactive: [1] | [2] | [3] | [5]

Nc1ccc(Sc2ccc(N)cc2)cc1
active: [1] 11 µM

O=P1(N(CCCl)CCCl)NCCCO1 (configuration not stated)
active: [1] 15.7 µM
inactive: [1] | [2] | [6] | [3] | [4] | [5]

CCCN(CCC)c1c([N+](=O)[O-])cc(C(C)C)cc1[N+](=O)[O-]
active: [2] 56.6 µM | [6] 36.8 µM | [3] 50 µM | [4] 56.9 µM
inactive: [1] | [5]

CO/N=C(/C(=O)OC)c1ccccc1COc1ccccc1C
active: [2] 76.4 µM
inactive: [1] | [8] | [9] | [15] | [12]

— PubChem BioAssay (EPA / NIEHS)
